# The panel holds about 83,000 compounds, 20% with a hit somewhere; the sample as a whole holds those more often.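 Cell lines were cultured in 96-well plates, exposed to a single compound concentration, and assessed for percent growth 48 hours later.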 Values without a mark were called inactive. Active and inactive are the calls of the source. How the source made its calls: active means growth percent below 10; inactive means the rest.
# Tested on: HL-60(TB) leukemia
# Experiment: NCI-60 one-dose screen, 48 h (100 = growth as untreated, 0 = no growth, -100 = all killed)
# Conditions: 10 µM unless noted
row,SMILES,growth
1,C/C(=N\O)C(=O)NCCCCCC(=O)Nc1ccccc1,93.2%
2,COc1cc2cc(Oc3ccc(NC(=O)Nc4cccc(C(F)(F)F)c4)cc3)c(C)nc2cc1OCCN1CCCCC1,-51.9% (active)
3,O=C(CSc1nnc(-c2cc(-c3ccc(Cl)cc3)nc3ccccc23)n1-c1ccccc1)Nc1ccc(Cl)cc1,85.8%
4,CC(=O)N1CCN(CCNC(=O)n2cc(-c3ccncc3)c(-c3ccc(O)c(Cl)c3)n2)CC1,106%
5,COc1ccc(-c2cc(-c3ccc(Cl)cc3)nc(SCCCC(=O)NO)n2)cc1,-22.9% (active)
6,CN1C(=O)N(C)C2C1NN=c1s/c(=C\c3ccc(Br)cc3)c(=O)n12 (centres undefined),-13.8% (active)
7,Cc1ccc(N)cc1[N+](=O)[O-],96.5%
8,COc1ccc(Cc2nc(C#N)c(N3CCN(c4ccc(F)cc4)CC3)o2)cc1,79.2%
9,COc1ccc(-c2nc3ccc(-c4nc5ccc(N6CCN(C)CC6)cc5[nH]4)cc3[nH]2)cc1OC,49.1%
10,COc1ccc2cc(-c3ccc(-c4ccc(C(=N)N)cc4)s3)ccc2c1,100%
11,C=CN(C(=O)N1CCN(c2cc3c(cc2F)c(=O)c(C(=O)O)cn3C2CC2)CC1)c1nc(-c2ccc(OC)cc2)cs1,-22.9% (active)
12,COc1cc(C=O)ccc1Oc1ccc([N+](=O)[O-])cc1[N+](=O)[O-],95.1%
13,COc1ccc(-c2nc(N)n(C(=S)Nc3ccccc3)n2)cc1,96.4%
14,CC1CCCCN1CCCNC(=O)c1ccc2c(c1)sc1nc(-c3ccc(F)cc3)cn12 (centres undefined),74.1%

# — PubChem BioAssay (NCI)
